TRHR agonist – activates the human TRH receptor; TRHR cells, calcium flux fluo-8, FDSS agonist mode; P34981; 0.18% of 360,000 active; activation, % at 2 µM
Target sequence (P34981 whole entry, looked up): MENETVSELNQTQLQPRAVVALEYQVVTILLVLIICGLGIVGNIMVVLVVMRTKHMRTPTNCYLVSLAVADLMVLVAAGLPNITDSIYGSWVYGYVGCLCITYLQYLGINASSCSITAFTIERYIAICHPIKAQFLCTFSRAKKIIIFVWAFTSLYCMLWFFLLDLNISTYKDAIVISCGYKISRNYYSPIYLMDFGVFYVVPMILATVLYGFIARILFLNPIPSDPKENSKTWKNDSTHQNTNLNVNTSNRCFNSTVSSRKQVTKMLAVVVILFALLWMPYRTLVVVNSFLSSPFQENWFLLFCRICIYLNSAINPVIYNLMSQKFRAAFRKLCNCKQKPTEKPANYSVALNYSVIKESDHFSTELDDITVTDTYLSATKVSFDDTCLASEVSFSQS
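TRHR-expressing cells, plated overnight in medium with 10% serum, were loaded with fluo-8 calcium dye at room temperature. After a 10 s baseline, library compound was pin-added and calcium release was recorded kinetically (ex 480/em 530) as agonist response.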
TRHR PAM – allosterically enhances the human TRH receptor | TRHR cells, fluo-8 calcium fluorescence, EC20 TRH enhancement | enhancement, % at 2 µM | 0.66% of 360,000 active; in the data active = enhancement above about 30%
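TRHR-expressing cells loaded with fluo-8 calcium dye were read kinetically (ex 480/em 530) during compound addition, then stimulated with an EC20 of TRH (10 nM final). Enhancement of the Gq-mediated intracellular calcium response was scored.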
D1 ag – activates the human D1 dopamine receptor. activation, % at 2 µM. HEK293 T-REx D1 cells, calcium flux, agonist mode. 1% of 360,000 active
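Agonism was scored from calcium flux recorded over 180 s (1 read/s) after pintool compound addition, following a 10-cycle baseline. Cells were inducible force-coupled HEK293 TREx D1, plated overnight at 30 C and loaded with no-wash calcium dye.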
D1 potentiator – potentiators of human D1 dopamine receptor | P21728 | HEK293 TREx D1 cells, calcium flux, dopamine EC20 potentiation | potentiation, % at 10 µM | 0.036% of 360,000 active; in the data active = potentiation above about 30%
D1 antag – antagonists of human D1 dopamine receptor | 3.2% of 360,000 active | HEK293 TREx D1 cells, calcium flux, dopamine EC80; active compounds read low | P21728 | activity change, negative = inhibition, % at 10 µM; in the data active = activity change below about -30%
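Compound effects on dopamine-evoked calcium signalling were measured in tetracycline-induced HEK293 Trex D1 cells. Dopamine at EC80 followed a 180 s compound pre-read, and fluorescence was tracked kinetically for 180 s more.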
Numbers stand for hits; - = inactive; ! = not confirmed by another sample. Rows were chosen to be rich in hits. Some 4.6% of all compounds tested hit in one or more screens of this group. Cut-off read from the data, not from the text of the source, unless noted: active = activation above about 30%; inactive = the rest.

SMILES	TRHR agonist	TRHR PAM	D1 ag	D1 potentiator	D1 antag
O=S(=O)(c1cccs1)N1CCC(Cc2ccccc2)CC1	-	-	-	-	-42.4
Cc1ccc(OCc2nnc(SCC(=O)Nc3ccccc3C(C)C)o2)cc1	-	-	-	-	-
Clc1ccc(/C=N/NC2=Nc3cccc4cccc2c34)cc1	-	-	-	-	-33
Cc1ccc2nc(-c3ccc(N4C(=O)CC(N5CCN(CCO)CC5)C4=O)cc3)sc2c1 (stereo unspecified)	-	-	-	-	-36
Cc1ccc(-c2oc3ccccc3c(=O)c2OCC(=O)O)cc1	-	-	-	-	-
Cc1ccc(S(=O)(=O)N2CCOCC2)cc1NC(=O)COC(=O)Cn1c(C)csc1=O	-	-	-	-	-31
O=C(NCCN1CCN(Cc2ccccc2)CC1)Nc1cc(Cl)cc(Cl)c1	-	-	30	-	-
Cc1cc(C)cc(OCc2nc(-c3cccnc3)no2)c1	-	-	-	-	-30
COc1ccc(/C=c2\s/c(=C/C(=O)c3ccc(C)cc3)[nH]c2=O)cc1OC	36	-	64	-	-
CN(C)S(=O)(=O)N1CCC(Oc2cccc(C(=O)NCCC3=CCCCC3)c2)CC1	-	-	30.8	-	-31.1
CCOc1ccc(N(CC(=O)Nc2ccccc2CC)S(=O)(=O)c2c(C)noc2C)cc1	-	-	-	-	-
Nc1c(C(=O)N/N=C/c2cccnc2)oc2nc(-c3ccco3)cc(-c3ccco3)c12	-	-	-	-	-31
C#CCN1C(=O)S/C(=C/C=C/c2ccc(N(C)C)cc2)C1=O	-	-	98	-	-
Clc1ccccc1OCCCCN1CCCC1	-	-	-	-	-
Cc1ccc2oc(-c3cc(NC(=O)c4ccco4)ccc3Cl)nc2c1	-	-	-	-	-39.4
CC(=O)N1c2ccc(S(=O)(=O)NCCC(=O)N3CCC(C)CC3)cc2CC1C (stereo unspecified)	-	32	-	-	-
Cc1nn(-c2c(Cl)cc(Cl)cc2Cl)c(=O)c2ccccc12	-	-	74	-	-
CC(C)NCC(O)c1ccc(O)c(O)c1 (stereo unspecified)	-	36	-	-	-
CC(=O)c1c(C)[nH]c(C2=NNC(=NC(C)(C)C)SC2)c1C	-	-	-	-	-33
O=C(CCN1CCC(c2ccc(Cl)s2)=N1)c1ccc(Cl)s1	-	-	40	-	-
Cc1ccc(NS(=O)(=O)c2ccc3c(c2)OCCCO3)cc1S(=O)(=O)N1CCOCC1	-	-	-	-	-34.5
O=C(/C=C/c1cccs1)N1CCN(Cc2ccc3c(c2)OCO3)CC1	-	-	-	-	-
CCCS(=O)(=O)N1CCCC(C(=O)NCCc2ccc(Cl)cc2)C1 (stereo unspecified)	-	-	-	-	-31
COc1ccc(NC(=O)CSc2nc3ccccc3n2CC(=O)Nc2cccc(C)c2C)cc1	-	-	-	-	-
O=C(CNC(=O)c1ccccc1)N[C@@H](C(=O)Nc1cc(C(F)(F)F)ccc1Cl)c1ccccc1	-	-	-	-	-
SMILES	TRHR agonist	TRHR PAM	D1 ag	D1 potentiator	D1 antag
COc1ccccc1NC(=O)c1cccs1	-	-	-	-	-
CCCCCC(=O)N/N=C/c1cccs1	-	-	-	-	-47
O=C(NCCN1CCN(c2ccccc2)CC1)Nc1cccc(Br)c1	-	-	50	-	-45!
CCCCn1c(N)c(N(CCC(C)C)C(=O)c2oc3ccc(OCC)cc3c2C)c(=O)[nH]c1=O	-	-	-	-	-
CCc1sc(C(=O)N2CCCN(C)CC2)cc1Br	-	-	-	-	-
CCOc1cc(N2CCOCC2)c(OCC)cc1NC(=O)CCC1CCCC1	-	-	-	-	-31
O=C(CSc1nncs1)Nc1nccs1	-	-	-	-	-
Cc1cccc(C)c1NC(=O)CN1C(=O)c2cccc3cccc1c23	-	-	-	-	-
CC(=O)N1c2ccc(S(=O)(=O)NCC3CCC(C(=O)N(C)Cc4ccccc4)CC3)cc2CC1C (stereo unspecified)	-	-	-	-	-
COCCCNC(=S)N1CCN(c2ccc([N+](=O)[O-])cc2)CC1	-	-	-	-	-33
O=C(CSc1c2c(nc3cc(Cl)ccc13)CCCC2)N1CCN(c2ccccc2)CC1	-	-	-	-	-
O=C(Nc1cccc(C(=O)N2CCN(Cc3ccccc3)CC2)c1)c1ccccc1	-	-	-	-	-39.0
CN(C)CC/C=C1\c2ccccc2COc2ccccc21	-	-	-	-	-78.8
O=C(N/N=C/c1ccc(Cl)s1)C(O)c1ccccc1 (stereo unspecified)	-	-	-	-	-37
CN(CC1CCOCC1)C(=O)c1ccc2nc(Cc3cccc(Cl)c3)oc2c1	-	-	-	-	-
N#Cc1ccccc1NC(=O)C(=O)NCCc1csc(-c2ccc(C(F)(F)F)cc2)n1	-	-	-	-	-
CCCCCn1c(CN2CCN(c3cccc(Cl)c3)CC2)nc2c1c(=O)n(C)c(=O)n2C	-	-	-	-	-
N#Cc1ccc(NC(=O)COCc2cc(-c3ccc4c(c3)OCO4)on2)cc1	-	-	-	-	-40
CNC(=S)NNC(=O)c1cccn(Cc2cccc(C(F)(F)F)c2)c1=O	-	-	-	-	-
CC(=O)c1cccc(NC(=O)c2cc(=O)[nH]c3ccccc23)c1	-	-	-	-	-
Cc1ccc(NC(=S)NC2CCCCC2)cc1S(=O)(=O)N(C)C	-	-	-	-	-34
C=CCOC(=O)C1=C[C@H](c2coc3ccccc3c2=O)C[C@H](OCc2ccc(CO)cc2)O1	-	-	-	-	-
Cn1c(=O)c2cc(C(=O)Nc3cccc(C#N)c3)sc2c2ccccc21	-	-	-	-	-
Cc1ccc(S(=O)(=O)Nc2ccc(SC(F)F)cc2)c(C)c1	-	-	-	-	-
CC1=C(C(=O)Nc2ccccc2C)C(c2cccs2)n2nc(SCc3cc(C)ccc3C)nc2N1 (stereo unspecified)	-	-	-	-	-
CSc1nc(SCC(N)=O)c2c3c(sc2n1)CN(C)CC3	-	-	-	-	-
O=C(NN=C1CCCCC1)NC1CCCCC1	-	-	-	-	-84.7
Cc1ccc(OCC(=O)Nc2ccc(S(=O)(=O)Nc3ncccn3)cc2)c(C(C)(C)C)c1	-	-	-	-	-31
Cc1ccc(C)c(OCCC(=O)OCC(=O)N2CCN(S(=O)(=O)c3ccc(Cl)cc3)CC2)c1	-	-	-	-	-
Cc1ccc(-c2nc(N)s[n+]2-c2ccccc2)cc1	-	-	-	-	-37
